Source: the supplement of paper PMC10849652
Targets with a hit are over-represented here; the source holds about 7,900 in all. About 0.6% of all pairs of compound and target were hits.

Legend:
Assay in all cases: log2 fold change, soluble protein after heating vs DMSO (PISA); higher = thermal stabilisation; K562 cells, 10 uM, 30 min; active = over 0.2 and 3.5 SD of the protein, either way, in both replicates (recomputed)
[1] = compound: NC(=O)Nc1cc(-c2cccc(F)c2)sc1C(=O)N[C@H]1CCCNC1
Procedure, shortened: (§1)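 Soluble protein was defined as the supernatant after 21,000xg for 90 min. It came from K562 cells at 2×10^6 cells/mL given 10 μM compound for 30 min, heated in aliquots for 3 min across 48°C-58°C, pooled, and extracted in PBS with 0.5% NP-40 at 4°C, and was quantified by TMTpro 16plex LC-MS/MS with equalised channel sums. Thermal stability against control samples, from duplicates, is reported as log2 fold change.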

[2] = compound: NC(=O)c1cnc(N[C@@H]2CCCC[C@@H]2N)nc1Nc1cccc(-n2nccn2)c1
Procedure, shortened: as §1

[3] = compound: NC1(c2ccc(-c3nc4ccn5c(=O)[nH]nc5c4cc3-c3ccccc3)cc2)CCC1
Procedure, shortened: as §1

[4] = compound: NCC(=O)Nc1ccc(-n2nc(C(F)(F)F)cc2-c2ccc3c(ccc4ccccc43)c2)cc1
Procedure, shortened: as §1

entinostat = compound: Nc1ccccc1NC(=O)c1ccc(CNC(=O)OCc2cccnc2)cc1 [entinostat]
Procedure, shortened: as §1

vorinostat = compound: O=C(CCCCCCC(=O)Nc1ccccc1)NO [vorinostat]
Procedure, shortened: as §1

citarinostat = compound: O=C(CCCCCCNC(=O)c1cnc(N(c2ccccc2)c2ccccc2Cl)nc1)NO [citarinostat]
Procedure, shortened: as §1

silmitasertib = compound: O=C(O)c1ccc2c(c1)nc(Nc1cccc(Cl)c1)c1ccncc12 [silmitasertib]
Procedure, shortened: as §1

[5] = compound: O=C1NC(=O)C(c2cnc3ccccn23)=C1c1cn2c3c(cc(F)cc13)CN(C(=O)N1CCCCC1)CC2
Procedure, shortened: as §1

[6] = compound: c1cc(OCCN2CCCCC2)cc(-c2n[nH]c3ccc(-c4nnc[nH]4)cc23)c1
Procedure, shortened: as §1

entospletinib = compound: c1cn2cc(-c3ccc4cn[nH]c4c3)nc(Nc3ccc(N4CCOCC4)cc3)c2n1 [entospletinib]
Procedure, shortened: as §1

Measured: log2 fold change

ITPRIP (UniProt Q8IWB1)
UniProt Q8IWB1, sequence (Q8IWB1 whole entry, looked up): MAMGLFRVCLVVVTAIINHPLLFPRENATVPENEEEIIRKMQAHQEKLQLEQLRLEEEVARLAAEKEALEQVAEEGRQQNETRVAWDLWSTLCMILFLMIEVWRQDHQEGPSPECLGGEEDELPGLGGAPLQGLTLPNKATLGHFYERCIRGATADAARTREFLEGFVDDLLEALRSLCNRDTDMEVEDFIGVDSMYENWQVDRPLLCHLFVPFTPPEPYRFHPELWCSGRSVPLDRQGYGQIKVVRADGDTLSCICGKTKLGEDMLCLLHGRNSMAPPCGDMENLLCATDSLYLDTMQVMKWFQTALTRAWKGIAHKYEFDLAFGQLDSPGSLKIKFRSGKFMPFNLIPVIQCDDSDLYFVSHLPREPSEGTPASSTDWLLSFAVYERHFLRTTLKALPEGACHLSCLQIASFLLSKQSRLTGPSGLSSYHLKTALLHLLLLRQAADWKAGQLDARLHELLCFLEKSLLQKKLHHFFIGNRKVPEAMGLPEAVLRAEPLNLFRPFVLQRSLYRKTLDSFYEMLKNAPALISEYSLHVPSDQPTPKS
active: [3] -0.373
inactive: [1] -0.041 | [2] -0.031 | [4] -0.021 | entinostat -0.01 | vorinostat -0.08 | citarinostat -0.076 | silmitasertib -0.009 | [5] 0.019 | [6] -0.06 | entospletinib -0.005

KHDRBS1 (UniProt Q07666)
inactive: [1] -0.013 | [2] -0.038 | [3] -0.009 | [4] -0.034 | entinostat -0.025 | vorinostat 0.037 | citarinostat 0.099 | silmitasertib 0.018 | [5] 0.039 | [6] -0.064 | entospletinib 0.189

KIF13A (UniProt Q9H1H9)
UniProt Q9H1H9, sequence (Q9H1H9 whole entry, looked up): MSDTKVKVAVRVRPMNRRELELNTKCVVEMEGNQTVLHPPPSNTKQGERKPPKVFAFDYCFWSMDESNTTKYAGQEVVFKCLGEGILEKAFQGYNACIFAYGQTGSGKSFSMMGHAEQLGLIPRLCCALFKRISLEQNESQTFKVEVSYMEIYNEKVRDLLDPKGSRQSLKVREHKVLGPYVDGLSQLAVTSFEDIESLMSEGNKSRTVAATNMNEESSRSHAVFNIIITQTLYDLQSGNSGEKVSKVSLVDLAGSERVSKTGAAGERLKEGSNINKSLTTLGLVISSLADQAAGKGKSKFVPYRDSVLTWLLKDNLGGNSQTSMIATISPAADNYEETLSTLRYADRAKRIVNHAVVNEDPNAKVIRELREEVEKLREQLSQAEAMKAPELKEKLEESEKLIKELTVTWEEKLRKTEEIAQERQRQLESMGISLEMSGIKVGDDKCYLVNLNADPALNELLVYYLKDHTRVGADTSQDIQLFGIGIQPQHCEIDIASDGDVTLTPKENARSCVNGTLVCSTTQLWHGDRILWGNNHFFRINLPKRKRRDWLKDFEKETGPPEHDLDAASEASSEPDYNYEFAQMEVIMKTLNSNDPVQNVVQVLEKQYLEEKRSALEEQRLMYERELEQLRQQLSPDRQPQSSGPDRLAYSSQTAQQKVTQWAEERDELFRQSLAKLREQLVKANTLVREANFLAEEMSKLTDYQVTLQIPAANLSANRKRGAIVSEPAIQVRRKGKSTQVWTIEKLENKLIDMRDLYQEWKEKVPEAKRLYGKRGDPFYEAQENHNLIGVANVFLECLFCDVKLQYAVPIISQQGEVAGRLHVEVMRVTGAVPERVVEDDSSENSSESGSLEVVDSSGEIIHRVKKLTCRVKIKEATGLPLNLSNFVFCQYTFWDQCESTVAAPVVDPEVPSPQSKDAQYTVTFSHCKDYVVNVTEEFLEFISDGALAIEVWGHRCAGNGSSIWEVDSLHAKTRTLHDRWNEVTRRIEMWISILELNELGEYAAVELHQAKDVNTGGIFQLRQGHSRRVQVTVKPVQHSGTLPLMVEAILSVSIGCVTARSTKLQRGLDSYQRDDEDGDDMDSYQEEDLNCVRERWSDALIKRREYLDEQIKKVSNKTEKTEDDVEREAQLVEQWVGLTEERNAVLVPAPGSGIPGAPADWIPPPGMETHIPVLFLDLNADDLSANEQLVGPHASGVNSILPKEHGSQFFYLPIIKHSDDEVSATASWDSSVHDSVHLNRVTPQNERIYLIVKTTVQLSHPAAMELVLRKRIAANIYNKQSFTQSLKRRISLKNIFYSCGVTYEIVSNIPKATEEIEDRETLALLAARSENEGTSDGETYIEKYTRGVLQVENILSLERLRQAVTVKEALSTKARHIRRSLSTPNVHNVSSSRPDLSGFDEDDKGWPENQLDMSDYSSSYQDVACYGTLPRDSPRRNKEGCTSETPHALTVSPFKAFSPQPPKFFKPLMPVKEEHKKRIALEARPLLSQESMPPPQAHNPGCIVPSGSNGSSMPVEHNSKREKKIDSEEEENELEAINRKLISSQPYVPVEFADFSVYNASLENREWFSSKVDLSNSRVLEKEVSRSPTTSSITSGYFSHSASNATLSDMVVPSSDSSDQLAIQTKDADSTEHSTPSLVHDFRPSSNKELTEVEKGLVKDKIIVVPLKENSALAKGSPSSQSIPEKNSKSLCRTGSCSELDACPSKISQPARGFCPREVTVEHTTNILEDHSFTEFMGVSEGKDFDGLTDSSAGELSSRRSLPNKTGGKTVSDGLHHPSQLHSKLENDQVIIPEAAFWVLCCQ
inactive: [1] -0.049 | [2] -0.008 | [3] -0.078 | [4] -0.064 | entinostat 0.04 | vorinostat -0.178 | citarinostat -0.041 | silmitasertib 0 | [5] -0.005 | [6] -0.061 | entospletinib 0.066

MGST1 (UniProt P10620)
UniProt P10620, sequence (P10620 whole entry, looked up): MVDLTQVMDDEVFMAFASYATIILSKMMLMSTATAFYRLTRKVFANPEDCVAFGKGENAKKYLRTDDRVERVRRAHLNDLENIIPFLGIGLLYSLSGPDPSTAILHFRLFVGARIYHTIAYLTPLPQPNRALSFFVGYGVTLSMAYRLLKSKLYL
inactive: [1] -0.025 | [2] -0.024 | [3] -0.035 | [4] 0.163 | entinostat 0.031 | vorinostat 0.027 | citarinostat -0.065 | silmitasertib 0.036 | [5] -0.086 | [6] 0.122 | entospletinib 0.051

KIF2C (UniProt Q99661)
UniProt Q99661, sequence (Q99661 whole entry, looked up): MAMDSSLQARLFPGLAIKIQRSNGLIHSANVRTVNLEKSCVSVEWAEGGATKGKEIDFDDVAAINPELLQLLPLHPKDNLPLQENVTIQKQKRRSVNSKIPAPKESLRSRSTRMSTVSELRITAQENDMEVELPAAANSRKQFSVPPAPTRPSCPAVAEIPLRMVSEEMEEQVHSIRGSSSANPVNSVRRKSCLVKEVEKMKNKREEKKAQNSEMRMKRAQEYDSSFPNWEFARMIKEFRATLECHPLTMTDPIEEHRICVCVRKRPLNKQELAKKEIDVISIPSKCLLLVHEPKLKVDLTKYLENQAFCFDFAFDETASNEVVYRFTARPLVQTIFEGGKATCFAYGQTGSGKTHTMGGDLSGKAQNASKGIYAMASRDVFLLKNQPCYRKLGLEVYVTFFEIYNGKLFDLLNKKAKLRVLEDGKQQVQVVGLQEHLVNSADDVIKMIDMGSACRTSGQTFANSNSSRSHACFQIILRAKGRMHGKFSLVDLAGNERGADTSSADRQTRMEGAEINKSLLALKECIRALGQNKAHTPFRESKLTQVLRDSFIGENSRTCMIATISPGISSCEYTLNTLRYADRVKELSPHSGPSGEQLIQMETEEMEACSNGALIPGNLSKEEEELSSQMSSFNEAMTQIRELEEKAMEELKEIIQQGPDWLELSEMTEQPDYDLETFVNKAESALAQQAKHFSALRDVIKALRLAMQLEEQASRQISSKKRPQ
inactive: [1] -0.024 | [2] 0 | [3] -0.053 | [4] -0.068 | entinostat 0.095 | vorinostat 0.122 | citarinostat 0.156 | silmitasertib -0.009 | [5] -0.005 | [6] -0.001 | entospletinib -0.097

IGFBP4 (UniProt P22692)
inactive: [1] -0.019 | [2] 0.032 | [3] -0.011 | [4] -0.02 | entinostat 0.022 | vorinostat -0.017 | citarinostat -0.124 | silmitasertib 0.119 | [5] 0.044 | [6] 0.15 | entospletinib 0.147

MAGEC2 (UniProt Q9UBF1)
UniProt Q9UBF1, sequence (Q9UBF1 whole entry, looked up): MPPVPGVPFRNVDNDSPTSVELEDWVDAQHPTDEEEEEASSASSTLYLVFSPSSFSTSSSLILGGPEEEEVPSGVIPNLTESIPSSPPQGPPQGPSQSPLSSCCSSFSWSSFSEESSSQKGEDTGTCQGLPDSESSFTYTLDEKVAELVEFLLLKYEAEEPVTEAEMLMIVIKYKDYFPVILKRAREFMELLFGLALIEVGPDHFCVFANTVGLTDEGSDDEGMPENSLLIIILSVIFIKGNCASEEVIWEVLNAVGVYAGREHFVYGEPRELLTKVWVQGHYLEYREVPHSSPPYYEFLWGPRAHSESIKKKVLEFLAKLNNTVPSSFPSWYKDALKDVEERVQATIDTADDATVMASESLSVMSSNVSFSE
inactive: [1] 0.013 | [2] -0.037 | [3] -0.021 | [4] -0.004 | entinostat -0.009 | vorinostat 0.032 | citarinostat 0.029 | silmitasertib 0.057 | [5] 0.089 | [6] -0.09 | entospletinib 0.061

KPNA1 (UniProt P52294)
UniProt P52294, sequence (P52294 whole entry, looked up): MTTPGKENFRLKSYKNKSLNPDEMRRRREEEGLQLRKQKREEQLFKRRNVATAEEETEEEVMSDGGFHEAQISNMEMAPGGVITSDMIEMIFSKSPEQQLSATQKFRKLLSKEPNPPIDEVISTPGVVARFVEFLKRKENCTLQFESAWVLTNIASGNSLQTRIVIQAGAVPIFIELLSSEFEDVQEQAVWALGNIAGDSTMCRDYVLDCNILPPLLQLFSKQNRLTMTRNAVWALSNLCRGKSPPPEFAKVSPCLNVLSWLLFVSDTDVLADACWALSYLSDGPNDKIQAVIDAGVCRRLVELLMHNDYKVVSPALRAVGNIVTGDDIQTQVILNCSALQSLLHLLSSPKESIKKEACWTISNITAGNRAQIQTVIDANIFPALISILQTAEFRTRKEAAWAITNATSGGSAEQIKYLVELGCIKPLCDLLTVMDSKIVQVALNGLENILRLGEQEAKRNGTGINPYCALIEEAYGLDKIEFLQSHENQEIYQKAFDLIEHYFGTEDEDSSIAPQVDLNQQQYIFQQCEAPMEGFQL
inactive: [1] -0.02 | [2] -0.014 | [3] -0.047 | [4] -0.058 | entinostat 0.099 | vorinostat 0.036 | citarinostat 0.166 | silmitasertib 0.088 | [5] 0.064 | [6] -0.037 | entospletinib 0.022

MCU (UniProt Q8NE86)
UniProt Q8NE86, sequence (Q8NE86 whole entry, looked up): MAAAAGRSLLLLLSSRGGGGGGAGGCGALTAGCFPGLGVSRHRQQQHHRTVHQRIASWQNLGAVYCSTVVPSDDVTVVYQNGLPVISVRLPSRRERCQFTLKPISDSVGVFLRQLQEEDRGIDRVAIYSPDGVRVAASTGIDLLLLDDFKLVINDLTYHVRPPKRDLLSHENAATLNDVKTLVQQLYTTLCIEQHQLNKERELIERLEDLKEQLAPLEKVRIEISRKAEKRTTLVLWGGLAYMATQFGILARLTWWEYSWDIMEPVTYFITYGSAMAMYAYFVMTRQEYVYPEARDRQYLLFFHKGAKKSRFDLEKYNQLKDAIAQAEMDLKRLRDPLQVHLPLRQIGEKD
inactive: [1] 0.005 | [2] -0.059 | [3] -0.142 | [4] -0.131 | entinostat 0.034 | vorinostat -0.013 | citarinostat 0.075 | silmitasertib -0.007 | [5] -0.034 | [6] -0.052 | entospletinib 0.031

MAP2K3 isoform 3 (UniProt P46734)
UniProt P46734, sequence (P46734 whole entry, looked up): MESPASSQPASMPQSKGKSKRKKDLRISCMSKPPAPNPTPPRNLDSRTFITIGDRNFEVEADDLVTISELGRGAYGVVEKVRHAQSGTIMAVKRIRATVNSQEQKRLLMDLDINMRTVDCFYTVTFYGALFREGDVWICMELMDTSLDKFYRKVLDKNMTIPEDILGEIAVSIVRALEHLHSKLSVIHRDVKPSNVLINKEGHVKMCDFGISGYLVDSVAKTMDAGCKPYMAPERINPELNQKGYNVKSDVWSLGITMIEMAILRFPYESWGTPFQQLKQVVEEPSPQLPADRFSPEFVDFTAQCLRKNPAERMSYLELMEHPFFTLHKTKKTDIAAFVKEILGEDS
inactive: [1] -0.04 | [2] -0.018 | [3] -0.14 | [4] -0.025 | entinostat 0.068 | vorinostat 0.02 | citarinostat -0.126 | silmitasertib -0.024 | [5] -0.188 | [6] -0.052 | entospletinib 0.013

IMMT isoform 4 (UniProt Q16891)
inactive: [1] -0.022 | [2] -0.083 | [3] -0.132 | [4] -0.056 | entinostat 0.021 | vorinostat 0.008 | citarinostat 0.007 | silmitasertib -0.038 | [5] -0.031 | [6] -0.035 | entospletinib -0.011
